Measured values published in PubChem BioAssay (NCI).
Values joined by “and” are separate entries in the source; they are usually repeats but may differ in a detail not shown here. Equal entries are not always repeated. The panel holds about 79,000 compounds, 15% with a hit somewhere; the sample as a whole holds those more often. The source holds several records for some structures; these can differ, active in one and inactive in another. Active and inactive are the calls of the source. Cut-off read from the data, not from the text of the source: active = growth inhibition above about 70%; inactive = the rest.

Experiments:
[1] = NCI Yeast Anticancer Drug Screen. Data for the rad52 strain (AID 147);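 note: 0% = growth of vehicle-treated control cultures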; conditions: S. cerevisiae rad52 mutant growth inhibition, stronger effect = higher value
In short: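 Growth of repair-deficient yeast cells was compared between compound-treated and vehicle-treated cultures to give percent inhibition.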

[2] = NCI Yeast Anticancer Drug Screen. Data for the wt1 strain (AID 149);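 note: 0% = growth of vehicle-treated wt1 cultures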; conditions: S. cerevisiae wt1 strain (SPY 50644) growth inhibition, stronger effect = higher value
In short: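 Compounds are added to wt1 yeast cultures. Growth is then measured. Inhibition is expressed relative to vehicle-treated controls.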

[3] = NCI Yeast Anticancer Drug Screen. Data for the mgt1 strain (AID 153); conditions: S. cerevisiae mgt1 mutant growth inhibition, stronger effect = higher value
In short: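 Compounds were applied to mgt1 mutant yeast, and growth was then compared against vehicle-treated control cultures to give percent inhibition.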

[4] = NCI Yeast Anticancer Drug Screen. Data for the rad50 strain (AID 155);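 note: 0% = growth of vehicle-only cultures of the same strain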; conditions: S. cerevisiae rad50 strain growth inhibition, stronger effect = higher value
In short: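 Inhibition values express reduced yeast growth in compound-treated cultures relative to vehicle-treated controls.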

[5] = NCI Yeast Anticancer Drug Screen. Data for the mec2-1 strain (AID 157); conditions: S. cerevisiae mec2-1 strain, stronger effect = higher value
In short: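 Compounds were applied to mec2-1 yeast cells. Their growth was then compared with that of vehicle-treated cultures to give growth inhibition.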

[6] = NCI Yeast Anticancer Drug Screen. Data for the rad14 strain (AID 159);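 note: 0% = growth of vehicle-treated control cultures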; conditions: S. cerevisiae rad14 strain growth inhibition, stronger effect = higher value
In short: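 A mutant yeast strain defective in DNA damage repair is treated with compound; inhibition of its growth is scored against untreated, vehicle-exposed cultures.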

[7] = NCI Yeast Anticancer Drug Screen. Data for the sgs1 mgt1 strain (AID 161);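 note: 0% = growth of cultures given vehicle only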; conditions: S. cerevisiae sgs1 mgt1 strain, stronger effect = higher value
In short: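 Growth of a repair-deficient yeast mutant was monitored after compound treatment and expressed as inhibition relative to vehicle-treated cultures.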

[8] = NCI Yeast Anticancer Drug Screen. Data for the CLN2oe strain (AID 163);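 note: 0% = growth of vehicle-only control cultures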; conditions: S. cerevisiae CLN2oe strain, stronger effect = higher value
In short: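 Cells of an engineered yeast line with disturbed cell-cycle regulation are treated with compound. Inhibition of growth is then calculated relative to the vehicle-treated reference.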

[9] = NCI Yeast Anticancer Drug Screen. Data for the cln2 rad14 strain (AID 165);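 note: 0% = growth equal to vehicle treated cultures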; conditions: S. cerevisiae cln2 rad14 strain, stronger effect = higher value
In short: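 Strain: cln2 rad14 yeast, altered in cell cycle control and DNA damage repair. Read-out: growth inhibition vs vehicle.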

[10] = NCI Yeast Anticancer Drug Screen. Data for the bub3 strain (AID 167); conditions: S. cerevisiae bub3 mutant strain, stronger effect = higher value
In short: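 Steps: expose the mutant yeast strain to compound; grow alongside vehicle-treated cultures; measure growth; express inhibition against the vehicle cultures.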

[11] = NCI Yeast Anticancer Drug Screen. Data for the wt2 strain (AID 169);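 note: 0% = growth of vehicle-treated yeast cultures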; conditions: S. cerevisiae wt2 strain growth inhibition, stronger effect = higher value
In short: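 Growth of compound-treated yeast is measured and expressed as inhibition relative to vehicle-only controls.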

[12] = NCI Yeast Anticancer Drug Screen. Data for the mlh1 strain (AID 171);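 note: 0% = growth of vehicle-treated control cultures of the same strain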; conditions: S. cerevisiae mlh1 strain growth inhibition, stronger effect = higher value
In short: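 Test agents were incubated with yeast bearing a defined DNA damage repair or cell cycle control alteration; values are growth inhibition normalised to vehicle-treated cultures.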

[13] = NCI Yeast Anticancer Drug Screen. Data for the sgs1 strain (AID 173);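 note: 0% = growth of vehicle-only control cultures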; conditions: S. cerevisiae sgs1 mutant, stronger effect = higher value
In short: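 Strain with an altered DNA repair or cell cycle pathway exposed to compound. Growth then measured. Value = inhibition versus vehicle control.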

[14] = NCI Yeast Anticancer Drug Screen. Data for the mlh1 rad18 strain (AID 175); conditions: S. cerevisiae mlh1 rad18 strain growth inhibition, stronger effect = higher value
In short: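 A repair-deficient yeast strain is exposed to test compound, and growth is scored relative to vehicle-treated controls.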

[15] = NCI Yeast Anticancer Drug Screen. Data for the rad18 strain (AID 177); conditions: S. cerevisiae rad18 mutant growth inhibition, stronger effect = higher value
In short: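 DNA-repair-defective yeast; compound treatment; growth inhibition scored against vehicle.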

[16] = at 5.0 µM (retest, dose inferred, filed as 0.5)
[17] = at 50.0 µM (retest, dose inferred, filed as 5.0)

Measured: growth inhibition

C=C1C(=O)OC2CC1C(OC(C)=O)C/C(C)=C/CC/C(C)=C\CCC2(C)O (stereo not drawn)
24% (inactive) and 85% (active): [4]; [16]
18% (inactive) and 82% (active): [5]; [16]
36% (inactive) and 90% (active): [10]; [16]
inactive: [1]; at 1.2 µM -5% | [1]; at 3.7 µM 1% | [1]; at 11.0 µM 15% | [1]; at 33.0 µM 33% | [2]; at 1.2 µM 3% | [2]; at 3.7 µM 11% | [2]; at 11.0 µM 13% | [2]; at 33.0 µM 30% | [3]; at 1.2 µM -14% | [3]; at 3.7 µM 3% | [3]; at 11.0 µM 13% | [3]; at 33.0 µM 28% | [4]; at 1.2 µM -3% | [4]; at 3.7 µM 9% | [4]; at 11.0 µM 17% | [4]; at 33.0 µM 40% | [5]; at 1.2 µM 11% | [5]; at 3.7 µM 17% | [5]; at 11.0 µM 23% | [5]; at 33.0 µM 37% | [6]; at 1.2 µM 5% | [6]; at 3.7 µM 17% | [6]; at 11.0 µM 31% | [6]; at 33.0 µM 44% | [8]; at 1.2 µM -17% | [8]; at 3.7 µM 9% | [8]; at 11.0 µM 20% | [8]; at 33.0 µM 13% | [9]; [16] 6% and 31% | [10]; at 1.2 µM 6% | [10]; at 3.7 µM -8% | [10]; at 11.0 µM 4% | [10]; at 33.0 µM 24% | [11]; at 1.2 µM -2% | [11]; at 3.7 µM -4% | [11]; at 11.0 µM 12% | [11]; at 33.0 µM 17% | [12]; at 1.2 µM -5% | [12]; at 3.7 µM 19% | [12]; at 11.0 µM 28% | [12]; at 33.0 µM 51% | [13]; at 1.2 µM 13% | [13]; at 3.7 µM 27% | [13]; at 11.0 µM 40% | [13]; at 33.0 µM 55% | [15]; at 1.2 µM -15% | [15]; at 3.7 µM 1% | [15]; at 11.0 µM 15% | [15]; at 33.0 µM 49%
63% (inactive) and 98% (active): [4]; [17]
24% (inactive) and 99% (active): [7]; [16]
67% (inactive) and 99% (active): [7]; [17]
active: [1]; at 100.0 µM 88% | [2]; at 100.0 µM 85% | [3]; at 100.0 µM 80% | [4]; at 50.0 µM 81.5% and 88.8% | [4]; at 100.0 µM 86% | [5]; [17] 79% and 99% | [5]; at 50.0 µM 81.7% and 91.2% | [5]; at 100.0 µM 89% | [6]; at 100.0 µM 87% | [7]; at 50.0 µM 71.2% and 87.9% | [8]; at 100.0 µM 85% | [9]; at 50.0 µM 78.8% and 89.3% | [10]; [17] 85% and 99% | [10]; at 50.0 µM 84.5% and 90.7% | [10]; at 100.0 µM 85% | [11]; at 100.0 µM 93% | [12]; at 100.0 µM 89% | [13]; at 100.0 µM 90% | [14]; [17] 97% | [14]; at 50.0 µM 85.5% and 86.8% | [15]; at 100.0 µM 91%
60% (inactive) and 95% (active): [14]; [16]
51% (inactive) and 97% (active): [9]; [17]
